Data from paper PMC7862700, “An all-to-all approach to the identification of sequence-specific readers for epigenetic DNA modifications on cytosine”.

Columns and labels:
Experiment in all cases: DAPPL (digital affinity profiling via proximity ligation, sequencing); 10 mM Tris-HCl pH 7.5, 50 mM NaCl, 1 mM DTT, 4% glycerol, room temperature, 30 min; GST-TFs on glutathione beads, 16-mer random dsDNA library, 0.1% formaldehyde crosslink after washing; high values mean tight binding
Conditions in all cases: protein: recombinant; tags: N-terminal GST; dsDNA, one strand shown
FLI1 = target: T1, FLI1 (Homo sapiens, UniProt Q01543 1-452)
T1 sequence: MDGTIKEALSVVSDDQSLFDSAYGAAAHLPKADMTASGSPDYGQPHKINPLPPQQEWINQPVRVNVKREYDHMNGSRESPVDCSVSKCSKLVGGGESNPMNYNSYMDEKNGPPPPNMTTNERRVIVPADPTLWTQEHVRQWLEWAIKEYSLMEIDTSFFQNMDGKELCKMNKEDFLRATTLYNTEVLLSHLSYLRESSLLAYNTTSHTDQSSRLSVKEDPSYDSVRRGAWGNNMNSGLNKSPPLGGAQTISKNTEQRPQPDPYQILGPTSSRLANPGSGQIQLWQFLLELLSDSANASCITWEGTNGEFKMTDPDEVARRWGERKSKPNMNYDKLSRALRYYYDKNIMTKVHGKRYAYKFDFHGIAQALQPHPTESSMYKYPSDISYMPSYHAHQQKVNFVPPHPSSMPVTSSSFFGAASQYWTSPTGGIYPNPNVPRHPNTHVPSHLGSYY
Outline: (§1)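 Sequencing on an Illumina NextSeq500 followed washing, crosslinking with 0.1% formaldehyde, proximity ligation (BsaI/T4 ligase, 1 h, 37 °C) and PCR amplification of pools that had been incubated for 30 min at room temperature with 200 nmole of a random double-stranded 16-mer DNA library in Tris/NaCl/DTT/glycerol buffer. Each pool held DNA-barcoded human transcription factors, expressed in yeast as GST fusions and captured on glutathione beads, plus a tag-only sample. Binding signal is a hexamer's read frequency for a factor divided by its frequency in the tag-only sample.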

ELK1 = target: T2, ELK1 (Homo sapiens, UniProt P19419 1-428)
T2 sequence: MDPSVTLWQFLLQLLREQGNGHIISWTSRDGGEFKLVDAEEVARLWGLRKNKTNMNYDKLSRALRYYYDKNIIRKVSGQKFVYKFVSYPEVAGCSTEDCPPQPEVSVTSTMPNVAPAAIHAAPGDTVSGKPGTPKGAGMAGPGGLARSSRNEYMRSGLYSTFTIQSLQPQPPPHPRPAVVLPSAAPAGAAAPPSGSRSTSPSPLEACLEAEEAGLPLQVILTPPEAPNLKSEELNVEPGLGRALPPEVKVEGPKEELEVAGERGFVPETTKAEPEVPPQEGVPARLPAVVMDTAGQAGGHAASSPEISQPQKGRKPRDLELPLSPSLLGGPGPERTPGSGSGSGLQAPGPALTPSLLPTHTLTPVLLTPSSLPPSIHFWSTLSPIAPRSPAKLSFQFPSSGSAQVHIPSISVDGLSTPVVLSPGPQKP
Outline: as §1

GABPA = target: T3, GABPA (Homo sapiens, UniProt Q06546 1-454)
T3 sequence: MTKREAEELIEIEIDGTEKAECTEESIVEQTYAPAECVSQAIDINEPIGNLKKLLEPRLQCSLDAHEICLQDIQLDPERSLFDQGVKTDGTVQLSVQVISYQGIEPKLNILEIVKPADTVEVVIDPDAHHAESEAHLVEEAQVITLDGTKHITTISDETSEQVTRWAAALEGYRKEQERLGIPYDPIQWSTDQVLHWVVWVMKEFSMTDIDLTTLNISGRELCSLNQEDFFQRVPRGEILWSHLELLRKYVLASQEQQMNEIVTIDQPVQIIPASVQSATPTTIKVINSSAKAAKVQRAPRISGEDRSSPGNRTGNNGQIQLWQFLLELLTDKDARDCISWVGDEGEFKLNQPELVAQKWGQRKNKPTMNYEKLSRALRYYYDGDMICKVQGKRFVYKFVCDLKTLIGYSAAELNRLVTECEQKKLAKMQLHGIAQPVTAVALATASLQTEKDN
Outline: as §1

ERG = target: T4, ERG (Homo sapiens, UniProt P11308 1-479)
T4 sequence: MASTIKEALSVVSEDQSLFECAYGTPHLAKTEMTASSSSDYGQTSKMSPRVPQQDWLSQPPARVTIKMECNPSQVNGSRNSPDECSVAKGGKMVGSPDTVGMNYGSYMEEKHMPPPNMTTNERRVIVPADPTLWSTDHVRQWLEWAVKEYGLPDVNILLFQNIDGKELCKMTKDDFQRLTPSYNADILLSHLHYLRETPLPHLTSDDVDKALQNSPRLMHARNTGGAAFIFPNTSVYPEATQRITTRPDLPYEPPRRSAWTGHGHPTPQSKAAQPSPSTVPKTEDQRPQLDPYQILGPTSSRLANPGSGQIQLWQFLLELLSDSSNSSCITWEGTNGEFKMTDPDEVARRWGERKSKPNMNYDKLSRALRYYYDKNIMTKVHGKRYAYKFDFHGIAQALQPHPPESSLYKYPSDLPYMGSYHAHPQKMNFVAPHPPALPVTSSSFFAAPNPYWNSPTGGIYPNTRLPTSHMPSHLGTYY
Outline: as §1

ELF1 = ELF1 (Homo sapiens, UniProt P32519 1-619)
ELF1, sequence (P32519 whole entry): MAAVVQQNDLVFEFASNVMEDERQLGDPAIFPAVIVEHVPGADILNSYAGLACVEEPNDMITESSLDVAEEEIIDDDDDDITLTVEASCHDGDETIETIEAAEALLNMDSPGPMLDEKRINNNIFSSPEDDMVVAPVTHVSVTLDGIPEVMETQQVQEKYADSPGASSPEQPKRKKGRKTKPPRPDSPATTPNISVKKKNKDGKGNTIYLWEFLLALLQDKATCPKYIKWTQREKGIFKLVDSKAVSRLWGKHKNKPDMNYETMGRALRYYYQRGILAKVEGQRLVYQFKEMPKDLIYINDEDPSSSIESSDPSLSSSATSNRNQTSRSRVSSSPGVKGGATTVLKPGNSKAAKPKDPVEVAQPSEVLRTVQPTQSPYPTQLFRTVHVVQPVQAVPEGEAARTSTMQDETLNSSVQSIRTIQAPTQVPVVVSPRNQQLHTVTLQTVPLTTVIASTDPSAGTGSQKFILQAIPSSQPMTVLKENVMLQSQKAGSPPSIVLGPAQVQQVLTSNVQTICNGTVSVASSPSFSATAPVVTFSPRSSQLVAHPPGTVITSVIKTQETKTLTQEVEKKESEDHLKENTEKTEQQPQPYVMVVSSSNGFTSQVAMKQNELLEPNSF
Outline: as §1

EHF = target: T5, EHF (Homo sapiens, UniProt Q9NZC4 1-300)
T5 sequence: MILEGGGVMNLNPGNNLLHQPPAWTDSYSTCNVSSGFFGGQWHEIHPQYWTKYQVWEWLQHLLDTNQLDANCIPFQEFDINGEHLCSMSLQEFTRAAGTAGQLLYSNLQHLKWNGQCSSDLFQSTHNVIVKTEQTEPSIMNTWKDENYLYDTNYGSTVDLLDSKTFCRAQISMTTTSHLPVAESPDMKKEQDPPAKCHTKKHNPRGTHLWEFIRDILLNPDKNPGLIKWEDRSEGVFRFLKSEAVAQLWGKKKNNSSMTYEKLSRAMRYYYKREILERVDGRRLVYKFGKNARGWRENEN
Outline: as §1

SPI1 = SPI1 (Homo sapiens, UniProt P17947 1-270)
Outline: as §1

SPIB = SPIB (Homo sapiens, UniProt Q01892 1-262)
SPIB, sequence (Q01892 whole entry): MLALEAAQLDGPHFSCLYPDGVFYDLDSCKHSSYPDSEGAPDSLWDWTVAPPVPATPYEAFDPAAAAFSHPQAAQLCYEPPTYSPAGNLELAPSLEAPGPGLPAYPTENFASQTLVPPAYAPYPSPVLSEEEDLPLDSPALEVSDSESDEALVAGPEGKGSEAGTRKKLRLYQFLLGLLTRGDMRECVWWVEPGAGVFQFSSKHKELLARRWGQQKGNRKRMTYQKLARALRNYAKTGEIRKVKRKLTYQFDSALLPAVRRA
Outline: as §1

ELK3 = target: T6, ELK3 (Homo sapiens, UniProt P41970 1-407)
T6 sequence: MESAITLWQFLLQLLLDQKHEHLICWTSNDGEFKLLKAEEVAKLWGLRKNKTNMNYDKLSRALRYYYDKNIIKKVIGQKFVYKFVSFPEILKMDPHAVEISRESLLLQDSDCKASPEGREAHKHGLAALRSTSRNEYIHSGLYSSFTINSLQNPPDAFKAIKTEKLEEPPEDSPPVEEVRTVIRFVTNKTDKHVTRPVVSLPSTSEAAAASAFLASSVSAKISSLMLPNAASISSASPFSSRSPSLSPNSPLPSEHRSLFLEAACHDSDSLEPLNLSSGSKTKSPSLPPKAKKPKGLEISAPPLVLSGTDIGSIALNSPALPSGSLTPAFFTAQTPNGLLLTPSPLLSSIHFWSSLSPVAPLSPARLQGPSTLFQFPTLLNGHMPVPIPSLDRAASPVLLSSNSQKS
Outline: as §1

Row | Sequence | binding signal (FLI1) | binding signal (ELK1) | binding signal (GABPA) | binding signal (ERG) | binding signal (ELF1) | binding signal (EHF) | binding signal (SPI1) | binding signal (SPIB) | binding signal (ELK3)
1 | CCTAGC | 1.18 fold enrichment (6-mer frequency, TF over GST control) | 1.1 fold enrichment (6-mer frequency, TF over GST control) | 1.31 fold enrichment (6-mer frequency, TF over GST control) | 1.14 fold enrichment (6-mer frequency, TF over GST control) | 1.24 fold enrichment (6-mer frequency, TF over GST control) | 1.2 fold enrichment (6-mer frequency, TF over GST control) | 1.04 fold enrichment (6-mer frequency, TF over GST control) | 1.26 fold enrichment (6-mer frequency, TF over GST control) | 1.22 fold enrichment (6-mer frequency, TF over GST control)
2 | AACACA | 1.32 fold enrichment (6-mer frequency, TF over GST control) | 1.32 fold enrichment (6-mer frequency, TF over GST control) | 1.33 fold enrichment (6-mer frequency, TF over GST control) | 1.32 fold enrichment (6-mer frequency, TF over GST control) | 1.39 fold enrichment (6-mer frequency, TF over GST control) | 1.38 fold enrichment (6-mer frequency, TF over GST control) | 1.27 fold enrichment (6-mer frequency, TF over GST control) | 1.35 fold enrichment (6-mer frequency, TF over GST control) | 1.26 fold enrichment (6-mer frequency, TF over GST control)
3 | TGTAAT | 1.27 fold enrichment (6-mer frequency, TF over GST control) | 1.2 fold enrichment (6-mer frequency, TF over GST control) | 1.2 fold enrichment (6-mer frequency, TF over GST control) | 1.2 fold enrichment (6-mer frequency, TF over GST control) | 1.18 fold enrichment (6-mer frequency, TF over GST control) | 1.15 fold enrichment (6-mer frequency, TF over GST control) | 1.15 fold enrichment (6-mer frequency, TF over GST control) | 1.25 fold enrichment (6-mer frequency, TF over GST control) | 1.26 fold enrichment (6-mer frequency, TF over GST control)
4 | ATAGTA | 1.12 fold enrichment (6-mer frequency, TF over GST control) | 1.18 fold enrichment (6-mer frequency, TF over GST control) | 1.19 fold enrichment (6-mer frequency, TF over GST control) | 1.15 fold enrichment (6-mer frequency, TF over GST control) | 1.19 fold enrichment (6-mer frequency, TF over GST control) | 1.22 fold enrichment (6-mer frequency, TF over GST control) | 1.06 fold enrichment (6-mer frequency, TF over GST control) | 1.13 fold enrichment (6-mer frequency, TF over GST control) | 1.12 fold enrichment (6-mer frequency, TF over GST control)
5 | CTAGCT | 1.36 fold enrichment (6-mer frequency, TF over GST control) | 1.37 fold enrichment (6-mer frequency, TF over GST control) | 1.3 fold enrichment (6-mer frequency, TF over GST control) | 1.3 fold enrichment (6-mer frequency, TF over GST control) | 1.31 fold enrichment (6-mer frequency, TF over GST control) | 1.29 fold enrichment (6-mer frequency, TF over GST control) | 1.33 fold enrichment (6-mer frequency, TF over GST control) | 1.34 fold enrichment (6-mer frequency, TF over GST control) | 1.39 fold enrichment (6-mer frequency, TF over GST control)
6 | GATGAC | 1.58 fold enrichment (6-mer frequency, TF over GST control) | 1.51 fold enrichment (6-mer frequency, TF over GST control) | 1.62 fold enrichment (6-mer frequency, TF over GST control) | 1.59 fold enrichment (6-mer frequency, TF over GST control) | 1.6 fold enrichment (6-mer frequency, TF over GST control) | 1.43 fold enrichment (6-mer frequency, TF over GST control) | 1.58 fold enrichment (6-mer frequency, TF over GST control) | 1.45 fold enrichment (6-mer frequency, TF over GST control) | 1.45 fold enrichment (6-mer frequency, TF over GST control)
7 | TTGTGC | 1.28 fold enrichment (6-mer frequency, TF over GST control) | 1.25 fold enrichment (6-mer frequency, TF over GST control) | 1.27 fold enrichment (6-mer frequency, TF over GST control) | 1.23 fold enrichment (6-mer frequency, TF over GST control) | 1.14 fold enrichment (6-mer frequency, TF over GST control) | 1.21 fold enrichment (6-mer frequency, TF over GST control) | 1.18 fold enrichment (6-mer frequency, TF over GST control) | 1.1 fold enrichment (6-mer frequency, TF over GST control) | 1.21 fold enrichment (6-mer frequency, TF over GST control)
